Reference: PubChem BioAssay
Calls of active or inactive are those of the source.

Test: PSAC antagonists in infected red cells, primary screen, cell-based, P. falciparum Indochina, OD700, 2 h (AID 1155);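 also: lysis reports solute entry through the parasite surface anion channel PSAC; channel blockers reduce lysis of infected cells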
Conditions: P. falciparum Indochina infected erythrocytes, osmotic lysis OD700; higher = more signal, called active from +8 up or from −8 down

z-score, inactive:
C#CCCCON=C1C[C@@H](O)[C@@H](O)[C@@H]2[C@@H]3C(=O)N(Cc4ccccc4)C(=O)[C@@H]3CC[C@@H]12 0.579
CCCNC(=O)OC[C@H]1O[C@H](CCON=C(C)CCC(=O)OC[C@H]2O[C@H](c3ccccc3)C=C[C@@H]2Oc2ccc(OC)cc2)C=C[C@@H]1Oc1ccc(OC)cc1 0.767
CO[C@H]1COC(=O)[C@@H](C)COC(=O)[C@H](C)NC(=O)CC=C[C@H]1C 0.725
C[C@@H](c1ccccc1)N1C(=O)[C@H]2[C@H]3[C@H](O)[C@H](O)CC(=O)[C@H]3CC[C@H]2C1=O 0.0593
CO[C@H]1COC(=O)CC=C[C@@H](C)[C@H](NS(=O)(=O)c2ccc(C)cc2)COC(=O)CCC[C@@H]1C -1.56
CO[C@@H]1COC(=O)[C@H](CCSC)NC(=O)CC=C[C@@H](C)COC(=O)[C@H](C)NC(=O)CC=C[C@H]1C 0.327
CCC(=O)[C@@]1(O)C(=O)N2C(=C3C(=O)OCC[C@@H]31)N(Cc1ccccc1)C(C)=C(C(=O)OC)[C@H]2c1ccccc1 0.633
CCOC(=O)[C@H](CC(C)C)NC(=O)CCC1CC(OC(=O)NCCc2ccc(F)cc2)CC2(CCCC(COC(=O)NCCOc3ccccc3)O2)O1 (stereo partly specified) 0.394
CCCNC(=O)OC[C@H]1O[C@H](CCON=C(C)CCN2CCCc3nc(C)c(C)cc32)C=C[C@@H]1Oc1ccc(OC)cc1 0.722
O=C1CCCC=C1C(O)CCOC(c1ccccc1)(c1ccccc1)c1ccccc1 (stereo unspecified) -0.349
CCCNC(=O)OC[C@H]1O[C@H](CCON=Cc2ccc(C(=O)N3[C@H](c4ccc(C)cc4)[C@@H](C)CC[C@H]3C(=O)OC)cc2)C=C[C@@H]1Oc1ccc(OC)cc1 0.674
C[C@@H]1CC[C@H]2C(=O)O[C@@H](Cc3ccccc3)CN2[C@H]1c1ccc(Br)cc1 0.935
Cc1cc2c(nc1C)CCCCN2CC(C)ON=C1[C@H]2CCn3c(=O)n(-c4ccccc4)c(=O)n3[C@H]2[C@H](O)[C@@H]2O[C@H]12 (stereo partly specified) 0.0165
C#CCCCON=C1C[C@@H](O)[C@@H](O)[C@@H]2[C@@H]3C(=O)N(c4ccc(F)cc4F)C(=O)[C@@H]3CC[C@@H]12 0.719
CCOC(=O)NN=C1C[C@@H](O)[C@@H](O)[C@@H]2[C@@H]3C(=O)N(c4cccc(Oc5ccccc5)c4)C(=O)[C@@H]3CC[C@@H]12 0.753
CO[C@@H]1COC(=O)[C@H](CCSC)NC(=O)CC=C[C@@H](C)COC(=O)CCC[C@H]1C 3.14
O=c1n(-c2ccccc2)c(=O)n2n1CC[C@@H]1C(=NOCc3ccccc3)[C@H]3O[C@H]3[C@@H](O)[C@@H]12 0.0311
C[C@@H](c1ccccc1)N1C(=O)[C@H]2[C@H]3[C@H](O)[C@H](O)CC(=NO[C@@H]4O[C@H](CO)[C@@H](O)[C@H](O)[C@H]4O)[C@@H]3CC[C@H]2C1=O -0.076
CC(C)=CCCC(C)=CCON=C1C[C@@H](O)[C@@H](O)[C@@H]2[C@@H]3C(=O)N(c4ccc(F)cc4F)C(=O)[C@@H]3CC[C@@H]12 1.21
Cc1ccc(S(=O)(=O)OC[C@H]2CN3[C@H](c4ccc(Br)cc4)[C@@H](C)CC[C@H]3C(=O)O2)cc1 0.57
CC(C)CON=C1C[C@@H](O)[C@@H](O)[C@@H]2[C@@H]3C(=O)N(C[C@@H]4CCCO4)C(=O)[C@@H]3CC[C@@H]12 -0.379
CC(C)=NOC[C@@H](C)[C@H](OCc1ccccc1)C(C)C 0.503
CO[C@H](C1CCCCC1)[C@H](C)C=CCC(=O)OCCCc1ccccc1 0.726
CCOC(=O)[C@H](CC(C)C)NC(=O)CCC1CC(OC(=O)NCc2ccc3c(c2)OCO3)CC2(CCCC(COC(=O)NCc3cccc(C(F)(F)F)c3)O2)O1 (stereo partly specified) 0.182
CC(C)=CCCC(C)=CCON=C1C[C@@H](O)[C@@H](O)[C@@H]2[C@@H]3C(=O)N(C(C)(C)C)C(=O)[C@@H]3CC[C@@H]12 0.761
CCOC(=O)[C@H](Cc1ccccc1)NC(=O)CCC1CC(OC(=O)NCCc2ccc(F)cc2)CC2(CCCC(COC(=O)NCCc3ccccc3OC)O2)O1 (stereo partly specified) 0.136
